Reference: PubChem BioAssay AID602399 (Sanford-Burnham Center for Chemical Genomics, 2012)
Out of some 360,000 compounds screened, about 2,800 (0.78%) were called active. What follows is part of a selection rich in actives, with near analogues and random picks from the rest. Unmarked numbers belong to inactive results. Rule as the data show it: active = inhibition above about 26%; inactive = the rest.

These molecules were tested on Nicotinate-nucleotide adenylyltransferase NadD (Staphylococcus aureus N315) (assay: inhibitors of S. aureus NadD, primary screen, biochemical, colorimetric, uHTS (AID 602399)). Conditions: purified NadD enzyme, colorimetric absorbance read-out; at 20 µM; hits give high values.
Molecule `COC(=O)c1ccc(-n2cnc3ccccc32)nc1` has an inhibition of -5.95%. `CCCn1c(C2CCCN2c2nc(-c3ccc(C)cc3)cs2)nc2cc(Cl)c(N3CCCCC3)cc21` (stereo unspecified) showed an inhibition of 7.02%. For `Cc1cccc(NC(=O)c2sc3nc4c(c(-c5ccco5)c3c2N)CCC4)c1`, the inhibition was 44.6% (active). Work on `CC(C)C(NC(=O)c1c(F)cccc1F)C(=O)NCc1ccncc1` (stereo unspecified) yielded an inhibition of -4.3%. `COc1cccc(C(O)c2nc(-c3ccc(C)c(C)c3)cs2)c1` (stereo unspecified) gave an inhibition of -4.75%. Work on `NC(CSC1(c2ccccc2)c2ccccc2-c2ccccc21)C(=O)O` (stereo unspecified) yielded an inhibition of 27.6%. In the case of `O=C(OCc1nnc(-c2ccccc2)o1)c1cc(=O)[nH]c2ccccc12`, the inhibition is reported as -0.542%. For `S=c1[nH]nc(-c2cccs2)n1/N=C/c1cn(-c2ccccc2)nc1-c1ccc(Cl)cc1`, the inhibition was 32.6% (active). Work on `COC(=O)c1cccc(N(CC(=O)NCC2CCCO2)C(=O)CCC(=O)Nc2cc(C)on2)c1` (stereo unspecified) yielded an inhibition of -10.6%. For `Cc1cc(C)c2nc(-c3cccnc3)cc(C(=O)Nc3ccc(S(=O)(=O)Nc4onc(C)c4C)cc3)c2c1`, the inhibition was 42.3% (active). With `COC(C[C@@H]1O[C@@H]1C(=O)[C@@H](C)OCc1ccccc1)OC` the inhibition was -1.07%. With `COc1ccc(Cl)cc1C(=O)NNC(=S)NC(=O)/C=C/c1ccco1` the inhibition was 41.2% (active). With `Cc1cc(Br)cn2c(Cc3ccsc3)c(-c3ccc(C#N)cc3)nc12` the inhibition was -0.162%. In the case of `COc1ccc(C(NC(=O)C2CCN(CCCc3ccccc3)CC2)c2cccs2)cc1` (stereo unspecified), the inhibition is reported as 0.814%. Work on `Cc1ccc(CC2CC(=O)N(c3nc(C)cc(C)n3)C2=O)cc1` (stereo unspecified) yielded an inhibition of -0.638%. `C=CCOc1ccc(/C=C/C(=O)OCC(=O)NCC2CCCO2)cc1` (stereo unspecified) was tested, and the inhibition was 0.0871%. For `CCCCCCc1cc2cc(-c3nnc(-c4ccccc4)o3)c(=O)oc2cc1O`, the inhibition was 87.5% (active). Molecule `C#CCOCCOCCOCCNc1nc(N2CCN(C(=O)C([C@@H](C)O)n3cc([C@@H](N)CCCCN)nn3)CC2)nc(N2CCN(C(=O)[C@H](CCCCN)n3cc(CN)nn3)CC2)n1` (stereo partly specified) has an inhibition of -6.21%. Work on `O=[N+]([O-])c1ccc(Oc2ccc(F)cc2Br)c2ccncc12` yielded an inhibition of 4.81%. With `CCOC(=O)N1CCC(N2Cc3cccc(C(=O)Nc4c(C)cccc4CC)c3C2=O)CC1` the inhibition was 8.26%. Molecule `CN(CC(=O)N1CCN(c2ccccc2)CC1)S(=O)(=O)c1cccs1` has an inhibition of -2.17%. Work on `COC(=O)c1ccc(/C=N/OCC(=O)Nc2cc(F)ccc2F)cc1` yielded an inhibition of -3.44%. `CC(=O)NCCn1c(SCC(=O)Nc2ccc(C)cc2)nc2ccccc2c1=O` gave an inhibition of -6.19%. With `COc1ccc(C(=O)N2CCCCC2c2cc(C(=O)Nc3ccc(F)c(Cl)c3)no2)cc1` (stereo unspecified) the inhibition was 2.01%. Molecule `S=c1[nH]nc(NCCc2ccccc2)s1` has an inhibition of 6.24%. In the case of `OC(c1ccc(F)cc1)c1ncc(-c2cccc(C(F)(F)F)c2)[nH]1` (stereo unspecified), the inhibition is reported as 0.456%. For `O=C(Nc1cccc(-c2nc3ccccc3[nH]2)c1)c1ccc(C(=O)Nc2cccc(-c3nc4ccccc4[nH]3)c2)cc1`, the inhibition was 33.1% (active). Work on `C/C(CC(C)C)=N\Oc1nc(C)cc(C)n1` yielded an inhibition of -5.32%. `O=C(Nc1nnc(-c2ccc(Cl)cc2)o1)c1ccccc1Br` was tested, and the inhibition was 9.64%. `CN(C)Cc1c(C(=O)N/N=C/c2ccccc2OCc2ccc(F)cc2)nnn1-c1nonc1N` was tested, and the inhibition was 5.11%. `O=C(NCc1ccccc1Cl)c1ccc2c(=O)n(CC3CCCO3)c(=S)[nH]c2c1` (stereo unspecified) showed an inhibition of -3.54%. Molecule `Nc1nc2c(ncn2[C@@H]2O[C@H](CNS(=O)(=O)N3CCc4ccccc4C3)[C@@H](O)[C@H]2O)c(=O)[nH]1` has an inhibition of 1.88%. `C/C(=N\NC(=O)c1cc(-c2ccc(O)cc2)nc2ccccc12)c1cccnc1` showed an inhibition of 5.99%. In the case of `O=C(Nc1ccc(NC(=O)c2cccs2)cc1)c1ccc2ccccc2c1`, the inhibition is reported as 34.4% (active). In the case of `CNC(=O)c1ccsc1NC(=O)c1ccc(S(=O)(=O)N2CCc3ccccc32)cc1`, the inhibition is reported as 11.7%. In the case of `O=C(COc1nc2ccccc2nc1N1CCOCC1)NCC(F)(F)F`, the inhibition is reported as -2.03%. `CC(=O)NC(Cc1c[nH]c2ccccc12)C(=O)NCCc1ccccc1` (stereo unspecified) gave an inhibition of -5.17%. `O=C(c1ccccc1)N1CCN(C(=O)c2cc3nc(-c4ccccc4)cc(C(F)(F)F)n3n2)CC1` gave an inhibition of 2.29%. With `Cc1ccc(C(=O)Oc2coc(CSc3nnc(NC(=O)c4cccs4)s3)cc2=O)cc1C` the inhibition was 58.4% (active). With `COc1ccc(NC(=O)COc2ccc(C(=O)c3ccc(F)cc3)cc2)cc1S(N)(=O)=O` the inhibition was 7.92%. In the case of `C#CCOCCOCCOCCNc1nc(N2CCOCC2)nc(N2CCN(C(=O)[C@H](Cc3ccc(O)cc3)n3cc(CCO)nn3)CC2)n1`, the inhibition is reported as -4.41%. Molecule `O=C(Nc1ccc(N2CCN(C(=O)c3cccs3)CC2)cc1)c1cccnc1Cl` has an inhibition of 4.87%. For `COc1ccc(N2CCN(c3ccc([N+](=O)[O-])nc3)CC2)cc1`, the inhibition was 1.06%. For `CCOc1ccc(/C(O)=C2\C(=O)C(=O)N(c3ccc(OC)cc3)C2c2ccccc2[N+](=O)[O-])cc1` (stereo unspecified), the inhibition was -0.376%. `COc1c(F)c(F)c(-c2csc(N)n2)c(F)c1F` showed an inhibition of -5.11%. For `Cc1cc(=O)[nH]c(SCc2ccc(Cl)cc2)n1`, the inhibition was -4.15%. Molecule `CCOc1ccc(-c2cn(S(=O)(=O)c3cccc4nsnc34)nc2N)cc1` has an inhibition of -0.18%. For `O=C(O)CN(Cc1ccco1)S(=O)(=O)c1ccc(F)cc1`, the inhibition was -0.327%. For `CCOc1ccc2[nH]c(=O)c(CN(Cc3nnnn3CCc3ccccc3)CC3CCCO3)cc2c1` (stereo unspecified), the inhibition was 0.283%. `Cc1ccc(-n2c(=O)cc(N3CCN(Cc4ccccc4)CC3)[nH]c2=O)cc1` was tested, and the inhibition was 4.3%. In the case of `COc1ccc(NS(=O)(=O)c2cc(NC(=O)CC(=O)c3ccc([N+](=O)[O-])cc3)ccc2C)cc1`, the inhibition is reported as 44.2% (active). `CC(=O)c1c(C)[nH]c(C(=O)COC(=O)c2cccc(S(=O)(=O)N(C)c3ccccc3)c2)c1C` was tested, and the inhibition was -2.3%. In the case of `COCCCn1c(=O)/c(=C/c2ccccc2OC(C)C)s/c1=C(\C#N)C(=O)Nc1ccc(C(=O)O)cc1`, the inhibition is reported as 32% (active). `COc1ccc2oc(=O)cc(CN3CCOCC3)c2c1` showed an inhibition of 0.645%. With `N#Cc1ccc(CSc2ncccn2)cc1` the inhibition was -1.45%. `O=c1oc(-c2ccccc2NS(=O)(=O)c2ccc(Cl)cc2)nc2ccccc12` was tested, and the inhibition was 10.9%. In the case of `Cc1cc(N2C(=O)C(O)=C(C(=O)c3ccc(C)o3)C2c2ccc(OCc3ccccc3)cc2)no1` (stereo unspecified), the inhibition is reported as 58.6% (active). With `Cc1oc2c(C)c3oc(=O)c(CC(=O)N[C@@H](CC(C)C)C(=O)N[C@@H](Cc4ccccc4)C(=O)O)c(C)c3cc2c1C` the inhibition was 35.9% (active). Work on `CC(C)(C)C(=O)CCN1C(=O)C2(OCCO2)c2ccccc21` yielded an inhibition of -0.902%. `Cc1ccc(S(=O)(=O)N(C)C)cc1NC(=O)C1Cc2ccccc2CN1C(=O)c1ccco1` (stereo unspecified) gave an inhibition of 2.17%. `COc1ccc(C(C#N)(CC(=O)O)c2cnccn2)cc1OC` (stereo unspecified) gave an inhibition of -3.22%. For `Cn1cncc1C#Cc1c(-c2ccsc2)sc2ccccc12`, the inhibition was 30% (active). For `CCc1nn(CCCC(=O)Nc2ccc(C)c(C)c2)c(=O)c2cc3occc3n12`, the inhibition was 5.14%. `CC/C(=N\O)C(C)(C)/[N+]([O-])=C/c1ccc(Br)cc1` showed an inhibition of -4.93%. In the case of `COc1ccc(C(=O)/C=C/c2ccc(-c3ccccc3)cc2)cc1CSCC(=O)O`, the inhibition is reported as 42.8% (active). Molecule `COCCNC(=O)C(OC(=O)c1cccs1)c1ccc(F)cc1` (stereo unspecified) has an inhibition of 2.74%. For `CCn1cc(CN2CCN(CC(C)(C)C)C(CCO)C2)c2ccccc21` (stereo unspecified), the inhibition was -1.34%. For `O=C(CSc1nc(Nc2ccccc2)nc(N2CCOCC2)n1)Nc1cc(Cl)ccc1O`, the inhibition was 37.7% (active). With `COCCNC(=O)C(c1ccc(C)cc1)N(C(=O)CCC(=O)Nc1ccccn1)c1cccc(C)c1` (stereo unspecified) the inhibition was -8.33%. `COc1ccc(S(=O)(=O)N2CCC(C(=O)OCC(=O)c3ccccc3)CC2)cc1[N+](=O)[O-]` was tested, and the inhibition was -4.05%. With `COc1cc(C2c3cc4c(cc3C(O)C3COC(=O)C23)OCO4)cc(OC)c1OC` (stereo unspecified) the inhibition was 0.207%. `O=C(NCc1ccncc1)c1ccc(NS(=O)(=O)c2cccc([N+](=O)[O-])c2)cc1` was tested, and the inhibition was -1.63%. For `CCOc1ccc(CCN2C(=S)N([C@@H](CC(C)C)CN3CCC[C@@H]3CN3C(=S)NC[C@@H]3Cc3ccc(O)cc3)C[C@@H]2CC(C)C)cc1`, the inhibition was 26.6%. `C=CC(=O)Nc1ccc(Nc2ccnc(Nc3ccc(N4CCN(C)CC4)cc3)n2)cc1` was tested, and the inhibition was 42.6% (active). Work on `CC1C(=O)N(Cc2cn(Cc3ccco3)nn2)CCS(=O)(=O)N1Cc1ccc(-c2cccc(CO)c2)cc1` (stereo unspecified) yielded an inhibition of -3.23%. In the case of `COc1ccc(-n2c(SCC(=O)Nc3sc4c(c3C#N)CCCC4)nnc2-c2ccc(O)cc2)cc1`, the inhibition is reported as 33.1% (active). `CCSC1=NCCN1C(=O)c1ccc(S(=O)(=O)N(CC)CC)cc1` gave an inhibition of 3.55%. In the case of `COc1ccc(OC)c(C(=O)c2coc3ccc(O)c(CN4CCOCC4)c23)c1`, the inhibition is reported as 36.3% (active). Molecule `Cc1ccc(NC2CCCN(C(=O)CCC3(C)CC3)C2)cc1C` (stereo unspecified) has an inhibition of -4.9%. Molecule `NC(=O)NC(=O)CSc1nc2cc([N+](=O)[O-])ccc2n1-c1cccc(C(F)(F)F)c1` has an inhibition of 17.8%. `CCN(CC)C(=O)c1sc2nc(-c3ccccc3)ccc2c1N` was tested, and the inhibition was 29.7% (active). For `Cc1ccc2nsnc2c1S(=O)(=O)N1CCCC1C(=O)O` (stereo unspecified), the inhibition was -6.81%. `Cc1cc(C(=O)CSc2nc(N)cc(=O)[nH]2)c(C)n1-c1cccc(F)c1` showed an inhibition of 23.5%. Molecule `Cc1ccnc2nc(C(=O)Nc3nnc(-c4ccccc4)o3)nn12` has an inhibition of -3.89%. `COc1cc(/C=C(\C#N)C(=O)Nc2ccc3ccccc3c2)c([N+](=O)[O-])cc1OC` showed an inhibition of 5.18%. For `COc1ccc(NS(=O)(=O)c2ccc(NC(=S)NC(=O)/C=C/c3ccc(C)cc3)cc2)nn1`, the inhibition was 52.5% (active).
